Compounds with a hit are over-represented: about 13% of the library has one in this group of screens.
HCV inhibitor – inhibitors of hepatitis C virus infection; 340,000 compounds, 3.4% hits; Huh7.5.1 HCVcc-Cre infection, luciferase reporter, 44 h; Potency, µM (top dose mostly 41.8 µM), actives largely listed as inhibitors; active = well fitted inhibition curve with a large enough effect; inconclusive = small, poorly fitted or top-dose-only effect, or another doubt; inactive = no such curve, though single readings can be large or run the other way
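Luciferase read-out (15 sec integration) after a 15 min room-temperature substrate step quantifies HCVcc-Cre infection. Cells, 1,000 per well, had compound added 4 h post-plating, then virus at ~0.5 moi, and were cultured 44 h.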
FMDV antiviral – foot and mouth disease virus antiviral activity | FMDV antiviral cell-based qHTS | Potency, µM (titrated, usually from 57.9 µM), usual class: inhibitors | 410,000 compounds, 1.2% hits; calls by dose curve; tested in HEK293T cells; also: read-out not given here; nearly all actives have a fitted effect of over 45% in size
Cycloheximide cs – counter-screen for Shiga toxin inhibitors: cycloheximide protein synthesis inhibition; cell reporter, cycloheximide protein synthesis inhibition counterscreen; max response, %; 300,000 compounds, 12% hits; in the data active = max response mostly above about 13%, no sharp cut-off; inactive = mostly below about 14%; also: read at 38.3 µM for the half of the compounds with a filed dose
Marburg entry inh – inhibitors of Marburg virus binding or cell entry; Marburg virus pseudotyped entry inhibition, cell reporter; AID 540276; 300,000 compounds, 1.8% hits; Potency, µM (top dose mostly 37.8 µM), actives largely listed as inhibitors; calls by dose curve; tested in HEK293 cells
Shiga inhibitor – inhibitors of Shiga toxin in Vero cells; 290,000 compounds, 9.2% hits; inhibition, % at 38.7 µM; Vero cells, Shiga toxin protein synthesis inhibition reporter; in the data active = inhibition mostly above about 28%, no sharp cut-off; inactive = mostly below about 43%
Lassa entry inh – blocks Lassa virus binding to or entry into cells; 300,000 compounds, 1.2% hits; Lassa virus pseudotype entry inhibition, cell reporter; Potency, µM (highest dose often 37.9 µM), hits mostly inhibitors; calls by dose curve; tested in HEK293 cells; also: nearly all actives have a fitted effect of over 50% in size
Hits are given with their value; i = inactive; ? = inconclusive; nt = not tested or not shown; + = active, no number.

SMILES	HCV inhibitor	FMDV antiviral	Cycloheximide cs	Marburg entry inh	Shiga inhibitor	Lassa entry inh
CCCCNC(=O)Nc1cc(C(=O)OC)ccc1C	i	i	i	i	i	?
O=C(NC1CCN(Cc2ccccc2)CC1)c1cn(-c2ccccc2)nc1-c1cccnc1	i	i	nt	11.2µM	nt	i
Fc1ccccc1/C=C/c1ccc2ccccc2n1	i	10µM	i	?	72.0	2.51µM
c1ccc2sc(SCSc3nc4ccccc4s3)nc2c1	i	i	i	nt	i	nt
Cc1[nH]c2ccc(OC(F)(F)F)cc2c1CCNCc1cccc([N+](=O)[O-])c1	?	i	i	?	i	i
CCOc1ccc2nc(NC(=S)N(C)C)sc2c1	?	i	56	i	104	i
CC(C)CCNCC(=O)NC(c1ccccc1)c1ccccc1	i	i	i	i	i	i
Cc1ccc(C(=O)COC(=O)c2cnccn2)cc1	i	i	i	?	i	i
C=CCn1c(O)c(N=NC(=S)Nc2ccccc2F)c2ccccc21	10µM	i	i	nt	i	nt
c1ccc(-c2nc3c4ccccc4ccn3c2CN2CCOCC2)cc1	?	i	49	nt	64	nt
Cn1cccc1C(=O)NCCc1ccc(Cl)cc1	i	i	46.1	nt	124.8	nt
COc1ccc(Cn2c(C(=O)O)c(CNC3CCCC3)c3ccc(C)cc32)cc1	nt	i	nt	nt	nt	i
CCOC(=O)CCC(=O)NCc1ccc2c(c1)cc(C)n2C	i	i	i	?	i	i
Fc1ccc(Cn2c(SCc3ccc(F)c(F)c3)nnc2C(F)(F)F)cc1	?	?	14.0	i	45.2	i
CN(C(=O)c1cccc(NC(=O)Cc2ccc(NC(=O)C3CCCN(C(=O)C4CCCC4)C3)cc2)c1)C1CCCC1 (configuration not stated)	10µM	?	nt	nt	nt	nt
COc1ccc(C(CC(=O)N2CCOCC2)c2c(OC)cc(OC)c3ccc(=O)oc23)cc1 (configuration not stated)	i	i	i	nt	i	nt
S=C(Nc1ccc(Cl)cc1)NN1CCOCC1	i	i	i	?	i	i
O=Cc1ccc(OC(=O)/C=C/c2ccccc2)cc1	i	i	34.5	nt	24.7	nt
CCc1cccc(NC(=O)CN(C)S(=O)(=O)c2cccc3nsnc23)c1	i	i	i	i	i	i
O=C(c1ccco1)N1CCCN(C(=O)c2ccco2)CC1	i	i	i	i	i	i
Cc1cc(=O)[nH]c2nnc(SCc3ccc(F)cc3)n12	nt	i	nt	nt	nt	i
CCc1ccc(NC(=O)CSC2=C(C#N)[C@H](c3ccco3)C3=C(CCCC3=O)N2)cc1	nt	nt	nt	i	nt	nt
COc1ccc(C2C(C(=O)c3cccs3)=C(O)C(=O)N2c2nnc(C)s2)cc1OC (configuration not stated)	i	nt	i	i	i	i
O=C(C1CCN(c2ncnc3c2nc2n3CCCCC2)CC1)N1CCN(c2cccc(Cl)c2)CC1	?	22.4µM	i	nt	i	i
Cc1occc1C(=O)Nc1cc(C(C)(C)C)on1	i	i	29.3	i	70.0	?
SMILES	HCV inhibitor	FMDV antiviral	Cycloheximide cs	Marburg entry inh	Shiga inhibitor	Lassa entry inh
COc1ccccc1CN(Cc1nc2ccccc2c(=O)[nH]1)S(=O)(=O)c1ccc2ccccc2c1	35.5µM	nt	i	?	i	?
CC(C)Oc1ccc(C(=O)/C(=C\c2cccs2)c2nc3ccccc3o2)cc1	?	i	38	?	+	?
Cc1ccc(C)c(Nc2c([N+](=O)[O-])ccc3nonc23)c1	i	i	i	i	i	i
CN1CCN(c2ccc(Cl)cc2NC(=O)CC2OC(=O)c3ccccc32)CC1 (configuration not stated)	?	i	nt	?	nt	i
COc1cc(/C=N/Nc2nc(Nc3ccccc3)nc(N3CCCCC3)n2)ccc1OCC(=O)O	i	i	i	i	i	i
Cc1cc(NC(=O)c2ccc(C(C)(C)C)cc2)no1	i	i	nt	?	nt	?
N/C(=N\OC(=O)c1cccc2ccccc12)c1ccncc1	i	i	44.6	nt	67.2	nt
CCCCCN(C(=O)CCC(=O)OCC(=O)Nc1cccc(SC)c1)c1c(N)n(CCCC)c(=O)[nH]c1=O	i	i	nt	i	nt	i
COC(=O)Nc1nnc(-c2ccncc2)s1	i	i	i	i	i	?
Cc1ccc(S(=O)(=O)NCC(c2ccc(N(C)C)cc2)N2CCc3ccccc32)cc1C (configuration not stated)	nt	i	nt	nt	nt	i
COc1cc(C(=O)Nc2ccc3c(c2)OCCO3)c(-n2cnnn2)cc1OC	i	i	i	i	i	i
CC(C)C(NC(=O)CSc1ccc(Cl)cc1)C(C)C	i	nt	i	i	i	i
O=C(OCC(=O)N1CCOCC1)c1cccc(F)c1	i	i	48	i	94	?
Cn1c(O)c(N=Nc2ccc(F)cc2)c2ccccc21	i	i	39.8	i	i	?
COc1ccccc1-c1noc(-c2ccccc2C(=O)Nc2cccnc2)n1	11.2µM	i	i	i	i	i
c1ccc2c(c1)nc(N1CCOCC1)c1nnnn12	i	i	32	i	+	nt
NC(=O)N/N=C/c1ccc(N2CCOCC2)s1	i	i	i	i	i	?
Cn1c(=O)c2[nH]c(Cc3cccc(O)c3)nc2n(C)c1=O	i	i	nt	i	nt	i
COc1cccc(C(=O)Nc2nnc(S(=O)(=O)N(C)Cc3ccc(F)cc3)s2)c1	i	i	i	nt	i	nt
Cc1nc2ccc(NC(=O)Cc3cccc(F)c3)cc2s1	i	i	36	?	39	?
CCOc1cc(/C=N/Nc2nc(-c3cccs3)c(NC(C)=O)s2)ccc1O	?	i	20	?	i	?
COc1ccc2c(c1)C(CC(=O)NN)CCC2 (configuration not stated)	i	i	nt	?	nt	?
Cc1c(C(=O)NNC(=S)Nc2cccc(Cl)c2)nnn1-c1ccccc1	i	i	57.3	?	+	i
S=C(NCc1ccco1)NCc1ccco1	i	i	nt	i	nt	i
Fc1ccccc1Nc1nc2ccccc2o1	i	i	45	?	97	?
SMILES	HCV inhibitor	FMDV antiviral	Cycloheximide cs	Marburg entry inh	Shiga inhibitor	Lassa entry inh
CN(C)c1ccc(C=Nc2cnn(C)c2C(N)=O)cc1	i	i	39	i	90	i
C=CCOc1cccn2c(N(C)C(=O)c3ccncc3)c(CC)nc12	nt	i	nt	nt	nt	nt
O=C(NC1=NCCS1)c1ccccc1Cl	i	i	8.2	?	i	?
CC(=O)Nc1ccc(N=Nc2ccccc2)cc1	i	i	49	?	65	i
COc1ccc(-n2cccc2/C=C/[N+](=O)[O-])cc1	?	28.2µM	i	?	i	?
COc1ccccc1NC(=O)c1c(NC(=O)CCC(=O)O)sc2c1CCCCC2	i	i	i	nt	i	nt
